We go through four compounds from PubChem BioAssay AID2283174 (EPA ToxCast).

Calls of active or inactive are those of the source. Rule for the calls: active = hit-call score of the fitted dose curve at least 0.9, where 1 is the maximum; inactive = score below 0.9.

For this experiment, the target named is human Mitogen-Activated Protein Kinase 11 (MAPK 11), MAPK11 (gene 5600) (UniProt Q15759). The experiment can be described thus: NVS_ENZ_hMAPK11: NovaScreen (NVS) Enzymatic Assay for human Mitogen-Activated Protein Kinase 11 (MAPK 11). How it is done:
NVS_ENZ_hMAPK11 is a biochemical, single-readout assay that uses extracted gene-proteins in a cell-free assay. Measurements were taken 0 hour after chemical dosing in a 384-well plate.NVS_ENZ_hMAPK11 is one of one assay component(s) measured or calculated from the NVS_ENZ_hMAPK11 assay. It is designed to make measurements of enzyme activity, a form of enzyme reporter, as detected with fluorescence intensity signals by Fluorescence and electrophoretic mobility shift technology.Data from the assay component NVS_ENZ_hMAPK11 was analyzed into 1 assay endpoint. This assay endpoint, NVS_ENZ_hMAPK11, was analyzed in the positive analysis fitting direction relative to DMSO as the negative control and baseline of activity. Using a type of enzyme reporter, loss-of-signal activity can be used to understand changes in the enzymatic activity as they relate to the gene MAPK11. Furthermore, this assay endpoint can be referred to as a primary readout, because this assay has produced multiple assay endpoints where this one serves a enzymatic activity function. To generalize the intended target to other relatable targets, this assay endpoint is annotated to the kinase intended target family, where the subfamily is serine/threonine kinase.
Binding assays used specific radioligands (tritiated, iodinated) with non-radioactive competitive displacement ligands in agonist or antagonist protocols (as indicated) and various reference compounds and inhibitors to titrate specific binding to receptors and transporters. Most enzyme assays (CYPs, kinases, phosphatases, proteases, HDACs) used recombinant protein and specific substrates (fluorescence mostly, some colorimetric and radioactive) and inhibitors, followed by a biochemical separation of substrate and product. All assays for the biochemical HTS were initially run in duplicate at a single concentration (10 uM for CYP450 assays and 25 uM for all others). Assay-chemical combinations meeting a pre-defined threshold (e.g., 30% inhibition and other criteria defined below) were then run in singleton concentration-response format with maximum concentration of 20 uM for CYPs and 50 uM for all others. Each assay was run with positive and negative controls, and concurrent controls on every plate. The follow-up (secondary) screen tested active chemical-pairs in concentration series, as well as a few additional assays not tested in the primary screen, some selected negative inactives, and several cases re-run in the concentration series for confirmatory purposes.

Sequence of human Mitogen-Activated Protein Kinase 11 (MAPK 11), MAPK11 (gene 5600) (Q15759 whole entry, looked up): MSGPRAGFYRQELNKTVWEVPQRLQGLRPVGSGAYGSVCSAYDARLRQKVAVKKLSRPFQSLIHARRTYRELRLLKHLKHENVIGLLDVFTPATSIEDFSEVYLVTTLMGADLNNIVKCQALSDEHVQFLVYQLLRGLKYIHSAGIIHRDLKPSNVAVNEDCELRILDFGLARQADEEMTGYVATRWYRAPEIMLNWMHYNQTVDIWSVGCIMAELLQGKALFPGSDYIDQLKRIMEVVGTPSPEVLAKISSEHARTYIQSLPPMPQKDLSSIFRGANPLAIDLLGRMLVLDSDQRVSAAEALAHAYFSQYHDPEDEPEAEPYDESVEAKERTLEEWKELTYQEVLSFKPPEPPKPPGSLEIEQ

`Fc1ccc(Oc2ccnc3cc(Cl)cc(Cl)c23)cc1`: the outcome was inactive. Under `COc1nc(C)nc(NC(=O)NS(=O)(=O)c2ccccc2CCC(F)(F)F)n1` stands “inactive”; under `C[Si](Cn1cncn1)(c1ccc(F)cc1)c1ccc(F)cc1`, “inactive”. For the compound `CC(C)(C)C(O)/C(=C\c1ccc(Cl)cc1Cl)n1cncn1` (centres undefined), the compound was classed as inactive.
